In PubChem BioAssay AID1259421 (Broad Institute, 2018):
“And” between values parts separate entries of the source, which are not always exact repeats. Identical values can stand only once. Out of some 6,400 compounds screened, about 610 (9.5%) were called active. Cut-off read from the data, not from the text of the source: active = activity change below about -70%; inconclusive = no clear call, values can overlap the other calls; inactive = above that. What follows is part of a selection rich in actives, with near analogues and random picks from the rest. A structure can be active in one record and inactive in another. Where a SMILES comes first, the peptide text is derived from it. Bridges are numbered along the chain shown (N, C = ends). [ ]: non-standard residue; d: D form. The star is where a group is joined. ξ: configuration not given here. Heptanoyl(6-Me) = CC(C)CCCCC(=O)*; ξDab = NCCC(N)C(=O)O; ξT = CC(O)C(N)C(=O)O

Assay: T. gondii ME49Luc in HeLa cells, luciferase assay, 72 h, no IFN-y (AID 1259421)
Conditions: stronger effect = lower value, concentration not given here
In the case of COc1ccc(C(=O)NCc2cccnc2)cc1C(=O)NCc1cccnc1, the activity change, negative = inhibition is reported as 7.12% (inactive).
For OC1C(O)C(O)C(O)C(O)C1O (centres undefined), the activity change, negative = inhibition was 18.3% (inactive).
For C[C@H](NC(=O)Cc1cc(F)cc(F)c1)C(=O)N[C@@H]1C(=O)N(C)c2ccccc2-c2ccccc21, the activity change, negative = inhibition was -81.4% (active).
With FC(F)(F)c1cc(CO[C@H]2CCCN[C@H]2c2ccccc2)cc(C(F)(F)F)c1 the activity change, negative = inhibition was -9.54% (inactive) and -89.9% (active).
With CSc1nc(NC2CCCC2)c([N+](=O)[O-])c(NC2CCCC2)n1 the activity change, negative = inhibition was 15.2% (inactive) and 17.7% (inactive).
In the case of c1cc(-c2cnn3cc(-c4ccc(N5CCNCC5)cc4)cnc23)c2cccnc2c1, the activity change, negative = inhibition is reported as -84.7% (active).
With CC(C)CCCCC(=O)NC(CCN)C(=O)NC(C(=O)NC(CCN)C(=O)NC1CCNC(=O)C(C(C)O)NC(=O)C(CCN)NC(=O)C(CCN)NC(=O)[C@H](CC(C)C)NC(=O)[C@@H](CC(C)C)NC(=O)C(CCN)NC1=O)C(C)O (stereo partly drawn) ({Heptanoyl(6-Me)}-[ξDab][ξT][ξDab][ξDab][ξDab][dL]L[ξDab][ξDab][ξT]; lactam 4-C) the activity change, negative = inhibition was 5.64% (inactive).
With c1cnc(SCc2cccnc2)nc1 the activity change, negative = inhibition was 15.1% (inactive).
With CC[C@@H]1OC(=O)C[C@@H](O)[C@H](C)[C@@H](O[C@@H]2O[C@H](C)[C@@H](O)[C@H](N(C)C)[C@H]2O)[C@@H](CCN2C[C@H](C)C[C@H](C)C2)C[C@@H](C)C(=O)/C=C/C(C)=C\[C@@H]1CO[C@@H]1O[C@H](C)[C@@H](O)[C@@H](OC)[C@H]1OC the activity change, negative = inhibition was 17.5% (inactive).
In the case of NC(N)=NCCNS(=O)(=O)c1cccc2cnccc12, the activity change, negative = inhibition is reported as 0.419% (inactive) and 15.9% (inactive).
In the case of CC[C@@H](C)Nc1cc(C(=O)NC2CC3CCC(C2)N3c2ccc(C(=O)C3CC3)cn2)c(C)cc1C(N)=O (some centres undefined), the activity change, negative = inhibition is reported as -89.6% (active).
For Cn1cccc1/C=C1\C(=O)NC(=O)c2ccccc21, the activity change, negative = inhibition was -4.19% (inactive).
With COc1c2c(cc3occ(-c4ccc5c(c4)OCO5)c(=O)c13)OC(C)(C)C=C2 the activity change, negative = inhibition was -31.2% (inactive).
In the case of CN(C)CC/C=C1/c2ccccc2COc2ccccc21, the activity change, negative = inhibition is reported as -63.2% (inactive) and 23.5% (inactive) and 10.1% (inactive).
With O=C(O)c1cc(O)c2c(c1)C(=O)c1cccc(O)c1C2=O the activity change, negative = inhibition was 18.1% (inactive).
With Cc1cnc(NC(=O)C2C(=O)c3ccccc3S(=O)(=O)N2C)s1 (centres undefined) the activity change, negative = inhibition was 17.6% (inactive) and 14.2% (inactive).
For CC(O)C1C(=O)N2C(C(=O)O)=C(C3CCCO3)SC12 (centres undefined), the activity change, negative = inhibition was 5.92% (inactive).
For O=C(OOC(=O)c1ccccc1)c1ccccc1, the activity change, negative = inhibition was 3.51% (inactive).
In the case of CNC1CCCN(c2c(F)cc3c(=O)c(C(=O)O)cn(C4CC4)c3c2OC)C1 (centres undefined), the activity change, negative = inhibition is reported as 0.884% (inactive).
For Cc1cccc(C2CN(C)CCc3c2cc(O)c(O)c3Cl)c1 (centres undefined), the activity change, negative = inhibition was -3.35% (inactive).
In the case of CC#CCOC(=O)c1c(C)nc2sc3c(c2c1N)CCC(O)C3 (centres undefined), the activity change, negative = inhibition is reported as 49.7% (inactive) and 66.7% (inactive).
For FC(F)(F)C(F)(F)C(F)(F)C(F)(F)C(F)(F)C(F)(F)C(F)(F)C(F)(F)Br, the activity change, negative = inhibition was 2.95% (inactive).
With c1ccc(C(NCc2cccnc2)(c2ccccc2)c2ccccc2)cc1 the activity change, negative = inhibition was 3.97% (inactive) and 35.4% (inactive).
In the case of COc1cccc2c1C(=O)c1c(O)c3c(c(O)c1C2=O)C[C@@](O)(C(C)=O)C[C@@H]3O[C@H]1C[C@H](N)[C@H](O)[C@H](C)O1, the activity change, negative = inhibition is reported as -66.8% (inactive) and -6.1% (inactive) and -91.6% (active).
With Nc1ncnc2c1ncn2[C@@H]1O[C@H](C[C@@H](N)CC[C@H](N)C(=O)O)[C@@H](O)[C@H]1O the activity change, negative = inhibition was -5.35% (inactive).
For CCn1c(=O)[nH]c2cc(Cl)c(Cl)cc21, the activity change, negative = inhibition was -80.8% (active) and -78.6% (active).
In the case of CN(C)C(=O)COC(=O)Cc1ccc(OC(=O)c2ccc(N=C(N)N)cc2)cc1, the activity change, negative = inhibition is reported as 0.553% (inactive).
For CNC(=O)c1ccc(C)c(-n2c(C)cc(OCc3ccc(F)cc3F)c(Br)c2=O)c1, the activity change, negative = inhibition was 9.8% (inactive).
In the case of C[C@@H](NC(=O)c1ncnc(N)c1Cl)c1ncc(C(=O)Nc2cc(C(F)(F)F)c(Cl)cn2)s1, the activity change, negative = inhibition is reported as 10.6% (inactive).
With O=C(O)/C=C1\CCCc2ccccc2C1O (centres undefined) the activity change, negative = inhibition was 14% (inactive) and 4.55% (inactive).
For O=C(NCCN1CCOCC1)c1ccc(Cl)cc1, the activity change, negative = inhibition was -0.363% (inactive).
For C[n+]1cccc(C(=O)O)c1, the activity change, negative = inhibition was 14.5% (inactive).
In the case of Brc1c(Br)c(Br)c2n[nH]nc2c1Br, the activity change, negative = inhibition is reported as 5.07% (inactive) and 22.5% (inactive).
In the case of OC1(c2ccc(Cl)c(C(F)(F)F)c2)CCN(CCCC(c2ccc(F)cc2)c2ccc(F)cc2)CC1, the activity change, negative = inhibition is reported as -65.8% (inactive) and -91.8% (active).
With C[C@@H]1O[C@@H](OC[C@H]2OC(Oc3c(-c4ccc(OCCO)c(OCCO)c4)oc4cc(OCCO)cc(O)c4c3=O)[C@H](O)[C@@H](O)[C@@H]2O)[C@H](O)[C@H](O)[C@H]1O (some centres undefined) the activity change, negative = inhibition was 0.547% (inactive).
For Cn1ccc2cc3c(cc21)CCN3C(=O)Nc1cccnc1, the activity change, negative = inhibition was 104% (inactive) and 4.22% (inactive).
With COc1ccccc1S(=O)(=O)Nc1ccc2c(c1)CN(C)C(=O)N2 the activity change, negative = inhibition was 28.4% (inactive).
For CNC(=O)c1cc(Oc2ccc(NC(=O)Nc3ccc(Cl)c(C(F)(F)F)c3)cc2)ccn1, the activity change, negative = inhibition was -70.5% (active) and -84.5% (active).
With CCOC(=O)c1c(C)[nH]c2ccc3c(c12)CN1CCc2cc(OC)ccc2C1O3 (centres undefined) the activity change, negative = inhibition was 5.91% (inactive).
